Bioassay records as filed in PubChem.
ALDH1A1 inh = blocks purified human ALDH1A1 activity. P00352. Purified ALDH1A1, NADH fluorescence, propionaldehyde substrate. Potency, µM (titrated, usually from 75.3 µM), for inactives: top-dose activity, negative = inhibition, most hits filed as inhibitors. 7.3% of 220,000 active; active means well fitted inhibition curve with a large enough effect, not every such curve was filed as active; inconclusive means small, poorly fitted or top-dose-only effect, or another doubt; inactive means no such curve, though single readings can be large or run the other way;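 further: plate controls were no enzyme wells and a reference inhibitor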
RORg inh = inhibitors of mouse ROR gamma transcriptional activity; Drosophila S2 Gal4-RORgamma UAS-luciferase reporter, 20 h; Potency, µM (doses to about 53.6 µM), for the others: at the highest dose activity change, negative = inhibition, hits mostly inhibitors; AID 2551; 5.4% of 310,000 active; further: nearly all actives have a fitted effect of over 60% in size
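Drosophila S2 cells stably expressing Gal4-DBD/mouse RORγ fusion under metallothionein promoter plus UAS-luciferase; compound 1 h, then 700 uM CuSO4 induction for 20 h at ambient temperature; inhibition read as reduced luminescence.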
PLK1 PBD inh = PLK1 (human) polo-box domain binding inhibition; Plk1 PBD binding of FITC phosphopeptide, fluorescence polarization; Potency, µM, inactives show max response, negative = inhibition, actives largely listed as inhibitors; AID 720504; 2.8% of 360,000 active; further: series mostly up to about 57 µM; nearly all actives have a fitted effect of over 65% in size
Target sequence (P53350 whole entry, looked up, the tested form may be a part): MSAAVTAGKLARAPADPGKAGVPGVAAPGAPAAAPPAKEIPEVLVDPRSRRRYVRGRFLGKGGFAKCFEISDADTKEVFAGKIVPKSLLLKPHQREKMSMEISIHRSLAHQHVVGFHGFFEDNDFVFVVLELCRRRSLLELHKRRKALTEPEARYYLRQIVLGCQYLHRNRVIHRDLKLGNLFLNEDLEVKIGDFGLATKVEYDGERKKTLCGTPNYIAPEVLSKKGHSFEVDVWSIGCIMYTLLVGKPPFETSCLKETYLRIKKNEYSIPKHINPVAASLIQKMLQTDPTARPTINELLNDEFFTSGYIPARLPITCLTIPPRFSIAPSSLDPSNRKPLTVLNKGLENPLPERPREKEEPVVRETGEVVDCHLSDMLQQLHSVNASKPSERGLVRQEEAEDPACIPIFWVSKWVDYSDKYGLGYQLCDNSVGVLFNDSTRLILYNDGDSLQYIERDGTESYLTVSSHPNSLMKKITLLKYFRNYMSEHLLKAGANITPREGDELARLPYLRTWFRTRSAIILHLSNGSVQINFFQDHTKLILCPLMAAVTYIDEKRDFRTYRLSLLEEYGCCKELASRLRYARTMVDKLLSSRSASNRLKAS
Sfp PPTase inh = Sfp phosphopantetheinyl transferase inhibition; AID 1490; Q9F4F7; Biochemical Sfp PPTase activity, qHTS; 3.5% of 310,000 active; Potency, µM, for the others: largest response in the series, negative = inhibition, usual class: inhibitors;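 further: the enzyme is Sfp with the accession as filed and its product quenches rhodamine fluorescence; 0% = enzyme reaction without inhibitor and -100% = no enzyme wells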
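Step 1, compound plus 15 nM Sfp-PPTase, 15 min, room temperature. Step 2, add rhodamine-CoA (5 uM) and BHQ-2-YbbR (12.5 uM). Step 3, read 525/598 nm fluorescence at 0 and 30 min.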
VP16 counter = counter-screen for ROR gamma inhibitors: Gal4-VP16 reporter | Potency, µM (highest dose often 53.6 µM), for the others: at the highest dose activity, negative = inhibition, hits mostly inhibitors | AID 2546 | Drosophila S2 Gal4-VP16 UAS-luciferase, luminescence, 20 h | 3.5% of 310,000 active;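 further: Gal4-VP16 expression switched on by copper sulfate through the metallothionein promoter; nearly all actives have a fitted effect of over 50% in size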
Active calls of the source: *; u = inconclusive; x = no result given; [ ] = another dose, or the depositor's remark. Rows were chosen to be rich in hits. Some 12% of all compounds tested hit in one or more screens of this group. Unless noted, the call rests on the fitted dose curve; in most records, active means well fitted curve in the direction sought with a large enough effect; inconclusive means small, poorly fitted or top-dose-only effect, or another doubt; inactive means no such curve, though single readings can be large; an effect the other way counts as inactive or inconclusive. Unless noted, on the % scale 0 is the no-effect control and ±100 the full control effect; potency means the concentration at half of the fitted maximal effect.

SMILES	ALDH1A1 inh	RORg inh	PLK1 PBD inh	Sfp PPTase inh	VP16 counter
CC(C)C(Nc1ncnc2c1oc1ccccc12)C(=O)O (configuration not stated)	7%	5%	1%	5%	-3%
COc1ccc(CN2CCN(Cc3ccc(Br)cc3)CC2)c(OC)c1OC	x	-4%	-11%	79µM*	1%
COc1ccc(CNC(C)C(=O)Nc2ccc3ccccc3c2)cc1OC (configuration not stated)	15%	7%	-4%	12%	7%
COc1ccccc1NC(=O)CCc1nnc2ccc(N3CCC4(CC3)OCCO4)nn12	x	-81%	-13%	10%	u
Cc1oc(-c2ccc(Cl)cc2)nc1CN1CCC(C(=O)NCc2cccnc2)CC1	-2%	30%	-10%	u	-16%
CC(C)c1ccc(/C=C2\C=C(c3ccc4ccccc4c3)OC2=O)cc1	8%[13.5 µM]	x	x	x	x
CCNc1ncc2nc(-c3ccc(Cl)cc3)c(=O)n(CCC#N)c2n1	u	13%	x	25%	5%
CCOC(=O)C1(Cc2ccccc2)CCN(Cc2nccn2CC)CC1	-10%	7.9µM*	-10%	1%	u
COc1ccc(CNC(=S)Nc2ccc3nc(N4CCOCC4)cc(C)c3c2)cc1	u	10µM*	-16%	11%	-93%
CC1C(c2ccccc2)N(C)C(c2ccccc2)C(C)C1(O)C#Cc1ccccc1 (configuration not stated)	0%	16µM*	-1%	-12%	u
CC(=O)N1CCCc2cc(S(=O)(=O)NC(C(=O)NC(C)c3ccccc3)C(C)C)ccc21 (configuration not stated)	3.2µM*	18%	0%	4%	6%
COc1ccc(OC)c(S(=O)(=O)N2CCC(C(=O)NCCC3=CCCCC3)CC2)c1	22µM*	u	-2%	3%	-12%
C[C@H](Oc1ccc(Oc2cnc3ccc(Cl)cc3n2)cc1)C(=O)O	-2%[13.5 µM]	x	x	x	x
COc1ccc(C2CC(=O)C(C(c3ccc(O)cc3)C3C(=O)CC(c4ccc(OC)cc4)CC3=O)C(=O)C2)cc1 (configuration not stated)	x	17%	x	35µM*	4%
O=C(NC1CCCCC1)C(c1ccncc1)N(C(=O)c1csnn1)c1cccc(F)c1 (configuration not stated)	x	0%	-5%	11%	-3%
CC1=CC(C)(C)NC(=S)N1c1ccc(N(C)C)cc1	x	x	-2%	x	x
S=C(Nc1ccc(N2CCOCC2)cc1)Nc1ccc2nc(-c3ccco3)c(-c3ccco3)nc2c1	7.1µM*	0%	u	-30%	-1%
CCC(CC)C(=O)N(C)c1c(C)nc2c(OCCC3CCCCC3)cccn12	x	x	-9%	x	x
C[C@H]1/C=C\CC(=O)OC[C@H](C)C(=O)N2CCC[C@@H]2C(=O)OC1	12%[13.5 µM]	-6%[10 µM]	x	13%	12%[10 µM]
COc1ccc(NC(=S)NC2CCN(Cc3ccccc3)CC2)cc1OC	1%	-26%	4%	13%	1%
COc1ccc(/C=C(\C#N)C(=O)OCC(=O)NC2CC2)cc1	20µM*	18%	-19%	8%	1%
Cc1ccc2[nH]c3c(=O)n(N)c(C)nc3c2c1	u	0%	-5%	11%	-9%
COc1ccc2nc(C)cc(N3CCN(c4ccccc4)CC3)c2c1	x	14µM*	3%	10%	-14%
CCOc1cc(C2NC(=S)NC(C)=C2C(=O)Nc2ccc(OC)cc2)ccc1O (configuration not stated)	u	23%	-19%	-5%	9%
CCOC(=O)c1c(NC(=O)CCl)sc(CN(C)C)c1-c1ccccc1	7.1µM*	u	u	20%	u
SMILES	ALDH1A1 inh	RORg inh	PLK1 PBD inh	Sfp PPTase inh	VP16 counter
C=CCc1ccc(OCCOc2ccc(/C=N/n3cnnc3)cc2OCC)c(OC)c1	u	16µM*	-14%	-6%	u
c1ccc(-c2nc(N3CCCCCC3)c3ccccc3n2)nc1	7%	1.1µM*	-5%	-29%	2.5µM*
O=C1NC[C@H](Cc2ccccc2)N(C[C@@H]2CCCN2C[C@H](Cc2ccc(O)cc2)N2C[C@H](Cc3ccccc3)N(CC3CCCCCC3)C(=O)C2=O)C1=O	x	x	-12%	x	x
S=C(CSc1ccccc1)Nc1cccc2ccccc12	4%[13.5 µM]	x	11µM*	x	x
N/C(=N\NC(=O)c1ccccc1Cl)c1cc2ccccc2oc1=O	3%	14µM*	2%	-8%	u
Cc1c(N/N=C(\C#N)C(=O)c2ccccc2)c(=O)n(-c2ccccc2)n1C	u	16µM*	-7%	-10%	u
CCOc1ccccc1NC(=O)c1nnn(-c2ccc3c(c2)OCCO3)c1N	x	u	0%	-23%	2%
